This passage reports Percent Effect results from ChEMBL document CHEMBL3988442, “University of Dundee, Small-Polar-MMV Screening Library” (2021).

For some of these results: Results with a measured potency or affinity are listed apart.

Holding throughout (set-up): scale not given: direction of the effect not stated beside the values
For test [1], the target named is Protein translocase subunit SecA (Escherichia coli (strain K12)) (UniProt P10408). The test is described as follows: Assay to Identify E. coli SecA ATPase Inhibitors. The class given is functional. As to conditions: 30 µM.
For test [2], the target named is T1, Ubiquitin-activating enzyme e1, putative (Leishmania donovani (strain BPK282A1)) (UniProt E9BSI1).
T1 sequence (whole entry): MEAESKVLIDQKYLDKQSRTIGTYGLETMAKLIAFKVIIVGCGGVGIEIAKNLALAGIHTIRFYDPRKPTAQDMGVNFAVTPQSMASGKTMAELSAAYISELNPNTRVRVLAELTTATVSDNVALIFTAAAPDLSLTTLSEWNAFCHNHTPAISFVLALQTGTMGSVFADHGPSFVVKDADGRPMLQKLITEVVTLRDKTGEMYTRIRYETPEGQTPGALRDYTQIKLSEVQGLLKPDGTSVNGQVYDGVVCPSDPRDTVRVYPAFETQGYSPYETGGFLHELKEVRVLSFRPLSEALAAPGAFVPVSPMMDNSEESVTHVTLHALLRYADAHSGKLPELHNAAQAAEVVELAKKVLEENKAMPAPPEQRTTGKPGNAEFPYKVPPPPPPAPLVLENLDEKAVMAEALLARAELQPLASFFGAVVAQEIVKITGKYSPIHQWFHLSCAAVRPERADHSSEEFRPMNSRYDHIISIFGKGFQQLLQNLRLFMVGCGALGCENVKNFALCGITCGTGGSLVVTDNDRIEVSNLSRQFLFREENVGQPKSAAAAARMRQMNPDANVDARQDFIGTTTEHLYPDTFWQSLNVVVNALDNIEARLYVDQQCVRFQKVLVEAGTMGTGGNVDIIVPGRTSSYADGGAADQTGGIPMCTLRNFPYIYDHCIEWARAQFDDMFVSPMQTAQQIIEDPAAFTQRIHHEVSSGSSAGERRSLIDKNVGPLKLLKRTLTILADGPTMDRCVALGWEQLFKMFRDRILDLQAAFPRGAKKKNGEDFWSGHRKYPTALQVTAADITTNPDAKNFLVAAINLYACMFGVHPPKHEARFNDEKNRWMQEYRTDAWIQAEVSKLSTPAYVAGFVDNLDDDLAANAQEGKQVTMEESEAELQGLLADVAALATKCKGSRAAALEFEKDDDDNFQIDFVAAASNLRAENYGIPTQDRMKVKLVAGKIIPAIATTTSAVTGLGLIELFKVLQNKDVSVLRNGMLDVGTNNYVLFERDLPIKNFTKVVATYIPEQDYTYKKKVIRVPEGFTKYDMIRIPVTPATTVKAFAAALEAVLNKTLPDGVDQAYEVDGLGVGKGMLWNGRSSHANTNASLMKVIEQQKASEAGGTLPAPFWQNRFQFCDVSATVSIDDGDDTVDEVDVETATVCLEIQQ
Briefly: Leishmania donovani Ubiquitin Activating Enzyme (LdE1). The format is functional. As to conditions: 30 µM.

Test [3] concerns the target AMP-activated protein kinase, AMPK (Homo sapiens) (UniProt P54646+O43741+P54619+Q9UGJ0+Q9Y478+Q13131+Q9UGI9). The test is described as follows: AMP-dependent Kinase enzyme assay. An in vitro enzyme assay that detects ADP turnover that is directly proportional to AMPK activity. This uses naive AMPK that is activated during the assay with MK-8722. As to conditions: 30 µM. The class given is functional.

Test [4] deals with Sialic acid-binding Ig-like lectin 9 (Homo sapiens) (UniProt Q9Y336). The test is described as follows: Hs-Siglec9 ALPHAscreen SOP 20170721. As to conditions: 10 µM. A general note: Bead proximity is the source of the signal in Alpha formats.
A further test relates to Trypanosoma cruzi. The test is described as follows: Trypanosoma cruzi phosphomannomutase and mannose-1-phosphate guanylyltransferase assay. The format is functional. Particulars: 10 µM.
The target of test [5] is T2, Arginase-2, mitochondrial (Homo sapiens) (UniProt P78540).
T2 sequence (whole entry): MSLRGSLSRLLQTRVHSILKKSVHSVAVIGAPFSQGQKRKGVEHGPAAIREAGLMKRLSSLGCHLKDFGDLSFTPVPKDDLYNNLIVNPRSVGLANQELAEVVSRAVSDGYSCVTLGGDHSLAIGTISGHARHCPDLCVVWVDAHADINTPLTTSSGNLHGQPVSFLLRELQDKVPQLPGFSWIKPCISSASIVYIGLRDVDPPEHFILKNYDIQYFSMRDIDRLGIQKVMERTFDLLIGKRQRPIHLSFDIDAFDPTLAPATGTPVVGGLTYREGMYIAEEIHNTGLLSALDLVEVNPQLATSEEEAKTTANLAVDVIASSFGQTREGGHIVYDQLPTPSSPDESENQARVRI
Briefly: in vitro enzyme assay to detect the production of urea directly proportional to the activity of Arginase II. Note: in the data most compounds retested in dose-response had high values. The class given is functional. Particulars: 33.3 µM.

In test [6] the target is T3, Proteasome subunit beta (Trypanosoma cruzi) (UniProt O96673).
T3 sequence (whole entry): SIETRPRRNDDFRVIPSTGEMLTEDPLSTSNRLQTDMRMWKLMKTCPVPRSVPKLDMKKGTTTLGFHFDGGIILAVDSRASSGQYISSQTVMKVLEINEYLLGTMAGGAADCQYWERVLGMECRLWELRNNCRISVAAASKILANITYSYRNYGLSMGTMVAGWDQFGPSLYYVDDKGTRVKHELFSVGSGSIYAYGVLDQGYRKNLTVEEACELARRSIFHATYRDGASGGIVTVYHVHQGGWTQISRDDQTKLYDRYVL
Briefly: Trypanosoma cruzi proteasome chymotrypsin-like activity (TcProtChymo) assay. Note: in the data most compounds retested in dose-response had high values. The class given is functional. As to conditions: 9.37 µM.

The next test is filed under the species Homo sapiens. The test is described as follows: To identify inhibition of the IFN signalling (Jak-Stat) pathway via expression of an eGFP reporter gene under the control of an IFN-stimulated response element (ISRE) containing MxA promoter. The class given is functional. As to conditions: 30 µM. Background: Reporter assays use an easily measured gene product as a stand-in for the process of interest.

The target of test [7] is T4, Tyrosyl-tRNA synthetase, putative (Trypanosoma cruzi (strain CL Brener)) (UniProt Q4DSP6).
T4 sequence (whole entry): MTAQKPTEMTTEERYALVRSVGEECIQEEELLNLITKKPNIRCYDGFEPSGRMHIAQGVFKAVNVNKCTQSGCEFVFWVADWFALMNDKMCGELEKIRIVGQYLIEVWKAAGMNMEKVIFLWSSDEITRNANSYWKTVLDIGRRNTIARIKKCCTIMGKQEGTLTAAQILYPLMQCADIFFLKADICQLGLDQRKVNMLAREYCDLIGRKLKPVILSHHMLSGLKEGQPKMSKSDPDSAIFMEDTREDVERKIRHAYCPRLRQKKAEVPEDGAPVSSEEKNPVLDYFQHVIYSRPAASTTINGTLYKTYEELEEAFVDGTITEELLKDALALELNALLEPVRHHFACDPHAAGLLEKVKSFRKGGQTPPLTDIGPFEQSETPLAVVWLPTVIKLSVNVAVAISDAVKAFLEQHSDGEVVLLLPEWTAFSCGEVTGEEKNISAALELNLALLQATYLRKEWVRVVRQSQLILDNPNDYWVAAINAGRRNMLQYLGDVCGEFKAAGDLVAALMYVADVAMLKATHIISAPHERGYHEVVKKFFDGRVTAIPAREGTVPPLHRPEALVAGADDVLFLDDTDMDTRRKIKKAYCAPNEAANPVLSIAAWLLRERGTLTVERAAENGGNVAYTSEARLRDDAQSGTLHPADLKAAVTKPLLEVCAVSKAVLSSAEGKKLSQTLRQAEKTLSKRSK
The test is described as follows: Trypanosoma cruzi tyrosyl tRNA synthetase (TcYRS) _High Tyrosine SOP. Note: in the data most compounds retested in dose-response had high values. The class given is functional. Particulars: 30 µM.

For test [8], the target named is T4, Tyrosyl-tRNA synthetase, putative (Trypanosoma cruzi (strain CL Brener)). Briefly: Trypanosoma cruzi tyrosyl tRNA synthetase (TcYRS) SOP. The format is functional. Particulars: 30 µM.
Test [9] addresses Chromo domain-containing protein 1 (Saccharomyces cerevisiae (strain ATCC 204508 / S288c) (Baker's yeast)) (UniProt P32657). The test is described as follows: ScCHD-1 Enzyme Inhibition Assay. Note: in the data most compounds retested in dose-response had high values. The class given is functional. Particulars: 30 µM.

Sequence of Sialic acid-binding Ig-like lectin 9 (Homo sapiens) (Q9Y336 whole entry): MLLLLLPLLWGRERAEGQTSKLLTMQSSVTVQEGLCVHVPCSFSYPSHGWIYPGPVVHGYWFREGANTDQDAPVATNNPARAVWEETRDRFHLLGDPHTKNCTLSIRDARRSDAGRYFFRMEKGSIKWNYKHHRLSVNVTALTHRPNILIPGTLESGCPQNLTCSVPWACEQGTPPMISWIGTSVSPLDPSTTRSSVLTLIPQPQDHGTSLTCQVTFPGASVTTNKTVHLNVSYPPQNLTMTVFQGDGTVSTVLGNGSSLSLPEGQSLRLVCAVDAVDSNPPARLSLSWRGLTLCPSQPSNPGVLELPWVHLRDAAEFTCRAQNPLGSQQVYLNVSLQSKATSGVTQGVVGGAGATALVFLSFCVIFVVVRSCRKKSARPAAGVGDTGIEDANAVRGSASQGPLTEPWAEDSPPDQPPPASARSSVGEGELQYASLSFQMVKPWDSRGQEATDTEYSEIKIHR
Sequence of Chromo domain-containing protein 1 (Saccharomyces cerevisiae (strain ATCC 204508 / S288c) (Baker's yeast)) (P32657 whole entry, the tested form may be a part): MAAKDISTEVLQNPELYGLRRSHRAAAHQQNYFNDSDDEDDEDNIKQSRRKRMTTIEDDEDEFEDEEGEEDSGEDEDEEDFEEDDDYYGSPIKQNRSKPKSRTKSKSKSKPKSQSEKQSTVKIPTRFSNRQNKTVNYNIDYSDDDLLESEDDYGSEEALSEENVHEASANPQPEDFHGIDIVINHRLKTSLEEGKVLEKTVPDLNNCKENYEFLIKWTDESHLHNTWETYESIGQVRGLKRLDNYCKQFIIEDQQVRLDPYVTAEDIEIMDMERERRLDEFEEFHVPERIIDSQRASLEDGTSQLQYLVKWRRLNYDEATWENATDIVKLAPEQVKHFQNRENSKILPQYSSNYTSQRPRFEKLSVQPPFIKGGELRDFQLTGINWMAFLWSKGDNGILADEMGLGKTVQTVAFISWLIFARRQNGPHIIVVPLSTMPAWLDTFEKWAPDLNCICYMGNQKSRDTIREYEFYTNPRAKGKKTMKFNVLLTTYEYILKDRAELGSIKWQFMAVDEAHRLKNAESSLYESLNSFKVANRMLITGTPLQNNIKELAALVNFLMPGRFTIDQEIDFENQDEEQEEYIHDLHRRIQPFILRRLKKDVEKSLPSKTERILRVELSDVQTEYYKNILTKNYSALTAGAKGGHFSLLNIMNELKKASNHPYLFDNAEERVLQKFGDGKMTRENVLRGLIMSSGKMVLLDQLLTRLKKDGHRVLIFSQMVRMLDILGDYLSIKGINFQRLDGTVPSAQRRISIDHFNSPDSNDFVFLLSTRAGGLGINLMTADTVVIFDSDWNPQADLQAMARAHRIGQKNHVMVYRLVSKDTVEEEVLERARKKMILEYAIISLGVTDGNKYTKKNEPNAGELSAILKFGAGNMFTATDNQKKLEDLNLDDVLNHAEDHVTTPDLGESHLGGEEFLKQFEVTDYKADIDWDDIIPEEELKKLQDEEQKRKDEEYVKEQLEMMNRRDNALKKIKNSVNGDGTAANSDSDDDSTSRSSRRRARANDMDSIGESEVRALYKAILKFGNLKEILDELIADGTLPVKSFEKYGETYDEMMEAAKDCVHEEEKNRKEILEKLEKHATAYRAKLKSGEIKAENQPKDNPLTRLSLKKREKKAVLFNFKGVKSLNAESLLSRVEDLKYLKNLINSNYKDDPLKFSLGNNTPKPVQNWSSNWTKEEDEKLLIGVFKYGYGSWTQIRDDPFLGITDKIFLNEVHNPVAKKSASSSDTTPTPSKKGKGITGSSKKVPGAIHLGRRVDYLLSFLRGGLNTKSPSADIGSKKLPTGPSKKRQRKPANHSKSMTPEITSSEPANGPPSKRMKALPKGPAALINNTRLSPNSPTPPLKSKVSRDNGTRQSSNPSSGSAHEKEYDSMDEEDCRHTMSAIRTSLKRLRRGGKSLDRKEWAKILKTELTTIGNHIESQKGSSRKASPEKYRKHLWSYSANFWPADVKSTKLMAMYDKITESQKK
Sequence of Protein translocase subunit SecA (Escherichia coli (strain K12)) (P10408 whole entry): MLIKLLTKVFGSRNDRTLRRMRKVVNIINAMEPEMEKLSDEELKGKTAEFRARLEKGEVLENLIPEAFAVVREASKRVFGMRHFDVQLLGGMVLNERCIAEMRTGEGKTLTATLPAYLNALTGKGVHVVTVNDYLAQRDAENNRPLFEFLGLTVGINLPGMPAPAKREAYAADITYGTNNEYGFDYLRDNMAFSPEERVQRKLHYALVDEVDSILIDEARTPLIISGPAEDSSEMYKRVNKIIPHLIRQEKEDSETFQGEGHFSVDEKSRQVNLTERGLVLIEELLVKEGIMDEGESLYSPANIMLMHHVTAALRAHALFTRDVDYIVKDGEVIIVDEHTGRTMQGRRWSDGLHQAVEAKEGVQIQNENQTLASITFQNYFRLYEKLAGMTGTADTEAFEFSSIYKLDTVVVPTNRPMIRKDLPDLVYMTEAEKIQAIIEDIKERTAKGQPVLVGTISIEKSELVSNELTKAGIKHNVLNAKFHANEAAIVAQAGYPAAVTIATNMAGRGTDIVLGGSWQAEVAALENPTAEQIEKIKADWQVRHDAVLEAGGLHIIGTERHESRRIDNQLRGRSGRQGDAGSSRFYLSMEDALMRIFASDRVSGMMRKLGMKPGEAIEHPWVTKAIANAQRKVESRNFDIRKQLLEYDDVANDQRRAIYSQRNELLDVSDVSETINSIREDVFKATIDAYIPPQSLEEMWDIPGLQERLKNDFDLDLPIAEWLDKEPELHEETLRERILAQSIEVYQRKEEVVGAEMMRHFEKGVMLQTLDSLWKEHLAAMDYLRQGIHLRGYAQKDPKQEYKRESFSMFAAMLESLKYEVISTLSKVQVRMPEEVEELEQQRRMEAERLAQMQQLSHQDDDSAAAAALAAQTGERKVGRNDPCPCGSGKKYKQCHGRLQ

In the case of `CNC(=O)N1CC[C@H]2N(C)CC[C@@]2(C(=O)Nc2ccccc2)CC1`, the Percent Effect was -3.9% in [1]; 5.41% in test [2]; -2.05% in test [3]; 1.61% in test [4]; 5.08% in the test on Trypanosoma cruzi; 4.17% in [5]. Besides, the Percent Effect in [6] is 2.45%; in the test listed under Homo sapiens it was 11.5%; in [7] it was 1.98%; in test [8] it was 6.1%; in [9], -1.69%.

With `O=C(C1=CCCC1)N1CCO[C@H]2[C@@H](Oc3ccccn3)CC[C@@H]21`, the Percent Effect is -2.61% in test [1]; 13.3% in test [2]; 4.5% in test [3]; 0.0747% in test [4]; 0.787% with Trypanosoma cruzi; 3.96% in test [5]. For the same compound, the Percent Effect in [6] is 9.96%; in the test filed under Homo sapiens it was 9.01%; in test [7] it was 7.45%; in test [8] it was 16.7%; in test [9] it was -3.61%.

For `N#Cc1cccnc1NCCNC(=O)N1CCCSCC1`, the Percent Effect was -3.35% in test [1]; 2.7% in [2]; -4.19% in [3]; 3.38% in test [4]; 8.11% in the test with Trypanosoma cruzi; -2.38% in test [5]. In addition, the Percent Effect in test [6] is 14.3%; in the test listed under Homo sapiens, -19.3%; in test [7] it was 3.7%; in test [8], 12.2%; in [9], -6.59%.

As to `COc1ccccc1CC(=O)NS(C)(=O)=O`, the Percent Effect in [1] is -4.83%; in test [2], 5.2%; in [3] it was 1.28%; in test [4], 1.8%; with Trypanosoma cruzi it was -1.87%; in test [5], -1.42%. Further, the Percent Effect in [6] was 7.6%; in the test listed under Homo sapiens, 20.4%; in [7] it was 4.85%; in [8], 14.6%; in test [9], -6.74%.

For the compound `CCOCC1CN(S(=O)(=O)N(C)C)Cc2cnn(C)c21` (stereo unspecified), the Percent Effect is -2.24% in test [1]; 5.48% in test [2]; -0.778% in test [3]; 4.27% in test [4]; -5.16% with Trypanosoma cruzi; -8.38% in test [5]. Besides, the Percent Effect in test [6] was 4.71%; in the test filed under Homo sapiens it was 11.6%; in test [7], 7.29%; in test [8], 1.24%; in test [9], -2.91%.

On to `Cc1ccccc1CS(=O)(=O)NCCCN1CCCCC1`, for which the Percent Effect is -6.3% in [1]; 5.33% in [2]; 6.44% in test [3]; 24.2% in test [4]; 0.292% in the test with Trypanosoma cruzi; 2.6% in test [5]. For the same compound, the Percent Effect in test [6] was 6.63%; in the test filed under Homo sapiens it was 7.26%; in test [7], 1.64%; in [8], 3.7%; in test [9], -2.2%.

For `OC(COc1ccccc1)CN1CCC(c2ccn[nH]2)CC1` (stereo unspecified), the Percent Effect was -2.35% in [1]; 15.2% in test [2]; -5.68% in test [3]; 0.333% in test [4]; -4.82% in the test on Trypanosoma cruzi; 3.04% in test [5]. For the same compound, the Percent Effect in test [6] was 2.05%; in the test filed under Homo sapiens, -21.8%; in [7], 2.46%; in test [8], 13.9%; in test [9], -2.28%.

With `CCc1nc(C2CCCN(C(=O)c3cnn(CC)c3)C2)no1` (stereo unspecified), the Percent Effect in test [1] is -7.03%; in test [2], 0%; in [3] it was 3.03%; in test [4], -1.97%; in the test with Trypanosoma cruzi, -5.16%; in [5] it was 1.18%. Moreover, the Percent Effect in test [6] was 5.66%; in the test filed under Homo sapiens it was -8.3%; in test [7], 1.06%; in test [8] it was 5.2%; in test [9], -2.87%.

On to `CC(=O)N(Cc1noc(C)n1)C1CCN(Cc2cc(C)on2)C1` (stereo unspecified), for which the Percent Effect is -2.56% in test [1]; 18.2% in test [2]; 1.37% in test [3]; -5.63% in [4]; 0.0979% with Trypanosoma cruzi; -1.05% in [5]. The Percent Effect in test [6] is 18.5%; in the test listed under Homo sapiens, 12.2%; in test [7], 10.5%; in test [8] it was 30.6%; in [9], -15%.

With `CN(C)CCNC(=O)c1cnc2c(c1)nc(-c1ccccc1Cl)n2C`, the Percent Effect was -0.258% in test [1]; 8.11% in test [2]; -1.84% in test [3]; 30.9% in test [4]; 3.81% with Trypanosoma cruzi; 1.74% in test [5]. The Percent Effect was 9.36% in test [6]; 17.4% in the test listed under Homo sapiens; 7.53% in test [7]; 16.1% in test [8]; -5.45% in [9].

Regarding `CCn1cnnc1CNC(=O)c1ccc(Cl)cc1F`, the Percent Effect in test [1] was -2.15%; in test [2], 16.5%; in [3] it was -1.73%; in [4] it was 3.58%; in the test with Trypanosoma cruzi it was 0.103%; in test [5], -6.24%. For the same compound, the Percent Effect was 16.6% in test [6]; 5.91% in the test filed under Homo sapiens; 9.38% in [7]; 17.7% in test [8]; -13.8% in [9].
